Source: PubChem BioAssay
Sm TGR block – inhibitors of Schistosoma mansoni thioredoxin glutathione reductase; 360,000 compounds, 3% hits; Q962Y6; purified TGR, DTNB reduction, TNB absorbance 405 nm; Potency, µM (top dose mostly 114 µM), for the others: at the top dose activity change, negative = inhibition, usual class: inhibitors; further: nearly all actives have a fitted effect of over 60% in size
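Kinetic colorimetric format: TGR-catalysed, NADPH-driven DTNB reduction monitored via TNB absorbance. Enzyme dispensed at 20 nM; compound exposure 15 min at room temperature before reaction start.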
RE007 growth inh – less growth of the S. pombe RE007 Vpr strain; S. pombe RE007 Vpr strain, BacTiter-Glo ATP luminescence, 24 h; Potency, µM (doses to about 92.2 µM), for inactives: at the highest dose activity change, negative = less growth, hits mostly inhibitors; 360,000 compounds, 0.21% hits; active means well fitted falling curve with a large enough effect; inconclusive means small, poorly fitted or top-dose-only effect; inactive means no such curve, though single readings can be large or run the other way; further: nearly all actives have a fitted effect of over 50% in size
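Fission yeast RE007 carrying one integrated HIV-1 vpr copy, seeded at OD 0.01 in PMG+AL medium with 23 nL pinned compound. Grown 24 h at 30 degrees; viability read by BacTiter-Glo luminescence after 5 min.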
Tb PYK inh – T. brucei pyruvate kinase inhibition. Q57TT1. TbPYK enzyme, Kinase-Glo Plus ATP luminescence, 45 min. Potency, µM (top dose mostly 76.8 µM), inactives show at the highest dose activity, negative = inhibition, most hits filed as inhibitors. 410,000 compounds, 0.12% hits. AID 624173; further: nearly all actives have a fitted effect of over 50% in size
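TbPYK + substrate in 50 mM TEA pH 7.2, 100 mM KCl, 10 mM MgCl2, 0.05% BSA, 0.01% Tween-20; cpd pinned; ADP 130 uM final; 45 min RT; Kinase-Glo Plus 10 min; luminescence endpoint.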
LmPK inhibitor – blocks Leishmania mexicana pyruvate kinase activity. Potency, µM (titrated, usually from 57.5 µM), for inactives: top-dose activity change, negative = inhibition, hits mostly inhibitors. Q27686. purified LmPK, Kinase-Glo ATP luminescence, 1 h. 290,000 compounds, 0.37% hits. AID 1721
Target sequence (Q27686 whole entry, looked up): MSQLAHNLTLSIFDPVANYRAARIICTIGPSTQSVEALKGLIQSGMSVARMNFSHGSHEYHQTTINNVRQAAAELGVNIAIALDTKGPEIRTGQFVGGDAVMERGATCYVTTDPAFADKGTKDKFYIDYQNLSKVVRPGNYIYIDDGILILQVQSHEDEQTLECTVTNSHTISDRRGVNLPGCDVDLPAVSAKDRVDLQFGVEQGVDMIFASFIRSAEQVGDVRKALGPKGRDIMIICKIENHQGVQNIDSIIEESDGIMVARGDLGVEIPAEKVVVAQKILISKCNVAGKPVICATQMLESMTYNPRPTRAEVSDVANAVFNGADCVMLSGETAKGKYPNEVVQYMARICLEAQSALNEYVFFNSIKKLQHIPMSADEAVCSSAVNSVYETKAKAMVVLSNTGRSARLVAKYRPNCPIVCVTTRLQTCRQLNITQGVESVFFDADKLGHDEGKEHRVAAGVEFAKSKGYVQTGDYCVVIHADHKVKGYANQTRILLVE
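Purified LmPK (0.1 nM) with 0.5 mM PEP and 0.1 mM ADP in imidazole buffer pH 7.2 with MgCl2/KCl, 1 h at room temperature. ATP formed was read by luciferase luminescence and normalized to no-enzyme and uninhibited controls.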
* hit, by the source's call; ? = inconclusive; . = not tested or not shown; [ ] = dose if it differs, or a comment. In the library only some 3% were active in any assay of this set; here they are far more common. Unless noted, the call rests on the fitted dose curve; in most records, active means well fitted curve in the direction sought with a large enough effect; inconclusive means small, poorly fitted or top-dose-only effect, or another doubt; inactive means no such curve, though single readings can be large; an effect the other way counts as inactive or inconclusive. On the % scale 0 is the no-effect control and ±100 the full control effect; potency means the concentration at half of the fitted maximal effect.

SMILES	Sm TGR block	RE007 growth inh	Tb PYK inh	LmPK inhibitor
O=C1NC(=O)C(=Cc2coc3ccccc3c2=O)C(=O)N1	15.8µM*	?	?	-9.9%[11.5 µM]
Cc1cc2cc(CCNC(=O)c3ccc(Br)o3)c(=O)[nH]c2cc1C	35.5µM*	18.4%	-19.9%	3.4%
CCCCCCNC(=O)N[C@H](Cc1ccc(O)cc1)C(=O)NCCC[C@H]1CN2C(=NC[C@H]2CCC)N1CC1CCC1	5.01µM*	.	.	-9.2%
O=C(CCl)N(c1ccccc1)c1ccccc1	1.26µM*	25.3%	-2.5%	-8.1%
O=C(c1cc(S(=O)(=O)N2CCCC2)c[nH]1)N1CCN(c2cccc(Cl)c2)CC1	-3.4%	.	1.8%	.
O=C1CN(C(=O)CC2C(=O)NCCN2Cc2ccccc2C(F)(F)F)CCN1 (stereo not given)	-32.7%	-17.8%	-1.0%	-7.5%
NCCCC(N)CC(=O)NCC1NC(=O)C(CO)NC(=O)C(N)CNC(=O)C(C2CCN=C(N)N2)NC(=O)/C(=C/NC(N)=O)NC1=O (stereo not given)	.	.	2.4%	.
N#Cc1c(-c2ccco2)cc(-c2ccccc2)[nH]c1=O	8.91µM*	3.1%	0.9%	12.3%
CN(C)S(=O)(=O)c1ccccc1C#N	0.0%	-8.3%	0.0%	0.0%
COc1cccc(NC2=C(C#N)C(=O)NC(c3cccc(OC)c3O)S2)c1 (stereo not given)	7.94µM*	8.7%	-8.9%	1.9%
Cc1cc(C(=O)NCc2ccc(C(=O)O)o2)c(C)o1	-2.7%	7.9%	-3.5%	4.6%
COc1ccc(NC(=O)c2sc3nc(C)c(C(=O)Nc4ccc(C)cc4C)c(-c4ccc(C)o4)c3c2N)cc1	8.6%	.	-7.7%	.
O=C(Nc1ccc(C(=O)N2CCCC2)cc1)c1ccccc1F	-7.0%	-25.7%	?	14.1µM*
N#CC1=C(N)N(c2ccc(Br)cc2)C2=C(C(=O)CCC2)C1c1cccnc1 (stereo not given)	39.8µM*	4.9%	-0.1%	4.7%
CN1C(=O)/C(=C/c2cccc([N+](=O)[O-])c2)C(=O)N1c1ccccc1	25.1µM*	-12.1%	?	5.2%
CC(C)c1ccc(N2C(=O)C(Cl)=C(N3CCOCC3)C2=O)cc1	2.5%	6.0%	2.7%	-1.8%
CC(=O)c1cccc(NC(=O)COC(=O)c2ccc(S(C)(=O)=O)c([N+](=O)[O-])c2)c1	3.16µM*	-22.9%	-1.3%	2.8%
CCCCC(=O)OC1CCC2C3CCc4cc(O)ccc4C3CCC12C (stereo not given)	.	-16.4%	6.3%	.
CC(=O)NC1=NC(=O)/C(=C/c2cn(C(C)=O)nc2-c2ccccc2)S1	-2.7%	6.7%	7.08µM*	-26.8%
Cc1c(CNC2CCCCCC2)c(C(=O)O)c(C)n1Cc1cccc(Cl)c1	-7.2%	.	-5.4%	.
O=C(Nc1ccc(F)cc1)[C@H](CSCc1ccccc1)N1Cc2ccccc2C1=O	0.1%	.	-1.3%	.
COc1ccc(-c2nnc(SCC(=O)NCCc3ccc(OC)c(OC)c3)nc2-c2ccc(OC)cc2)cc1	-3.9%	.	-0.2%	.
CCOC(=O)c1ccc(NC(=O)c2c(NCc3cccs3)sc3c2CCCCC3)cc1	14.1µM*	.	?	.
S=c1[nH]nc(CCc2ccccc2)n1-c1ccccc1	2.9%	-11.4%	?	3.55µM*
O=C(/C=C/c1ccco1)OCn1nnc2ccccc2c1=O	22.4µM*	-11.4%	-1.6%	-0.2%
SMILES	Sm TGR block	RE007 growth inh	Tb PYK inh	LmPK inhibitor
COC1C(OC(=O)/C=C/C=C/C=C/C=C/C(=O)O)CCC2(CO2)C1C1(C)OC1CC=C(C)C (stereo not given)	.	.	-5.0%	.
O=C(CCCN1C(=O)c2cccnc2Oc2ccc(Cl)cc21)N1CCCCC1	12.6µM*	14.4%	5.7%	-7.2%
O=C(NCc1ccccc1)c1cnc2sc(N3CCCC3)nn2c1=O	5.1%	.	-1.6%	.
Cc1ccc(-n2c(Cc3ccccc3)n[nH]c2=S)cc1	4.1%	6.9%	?	7.94µM*
O=C(O)c1ccc(Cn2cnc3scc(-c4ccccc4)c3c2=O)cc1	-2.7%	-5.6%	0.9%	1.0%
O=C(Nc1cc(-c2ccc(Cl)cc2)no1)c1ccc(F)cc1	6.3%	.	3.1%	.
Cc1ccc(NC(=O)C2C3C=CC(O3)C2C(=O)O)c(C)c1 (stereo not given)	35.5µM*	-17.6%	-1.0%	3.3%
Cc1ccc(CNC(=O)CCS(=O)(=O)c2ccc(Br)s2)o1	10µM*	-29.6%	-30.0%	3.4%
Cc1ccc(S(=O)(=O)CCC(=O)Nc2cc(C)on2)cc1	.	6.9%	-2.8%	.
Cc1nc(-c2ccc(NC(=O)c3ccccc3)cc2)cs1	-9.8%	44.7µM*	?	6.4%
C=CC(O)(C#CCN(CC)CC)c1ccccc1 (stereo not given)	44.7µM*	-1.6%	0.9%	2.7%
Cc1cccc(N(Cc2cc(=O)[nH]c3ccccc23)C(=O)CCl)c1	?	-19.8%	2.5%	-14.2%
CC1=C(SCc2ccccc2)C(=O)c2ccccc2C1=O	.	?	-16.3%	.
O=C(Nc1ccc(S(=O)(=O)NC2=NCCCCC2)cc1)c1cccc(OC(F)F)c1	.	-17.4%	3.3%	.
CN(Cc1cnccn1)C(=O)CC1C(=O)NCCN1CC(c1ccccc1)c1ccccc1 (stereo not given)	44.7µM*	-15.4%	-0.2%	1.5%
O=C(NC(c1ccccc1)c1ccccc1)c1ccc(Br)o1	-2.5%	-1.1%	0.8%	1.8%
c1ccc2c(c1)CC(CN1CCNCC1)O2 (stereo not given)	14.1µM*	-15.4%	-6.1%	-3.9%
COc1ccccc1NC(=O)C1C2C=CC(O2)C1C(=O)O (stereo not given)	39.8µM*	.	.	-0.7%
O=C1NC(=O)C(=Cc2ccc(-c3cc(Cl)ccc3[N+](=O)[O-])o2)C(=O)N1	31.6µM*	2.8%	17.8µM*	-3.4%
O=C(NNC(=O)c1ccc([N+](=O)[O-])cc1)c1ccc(Br)cc1	-3.1%	2.5%	1.3%	-1.7%
CC(C)c1nn2c(=O)cc(COC(=O)c3ccccc3NC(=O)c3cccc(Cl)c3)nc2s1	52.5%	.	1.4%	.
CC(=O)[C@@]1(O)CC[C@@H]2[C@@H]3CCC4=CC(=O)CC[C@]4(C)[C@]3(F)[C@@H](O)C[C@@]21C	.	.	0.0%	.
CC(=O)OCC(=O)Nc1cc(C#N)cc(NC(=O)COC(C)=O)c1Cl	.	.	1.8%	.
COc1cccc(C(=O)NCc2ccc3[nH]c(C)cc3c2)c1	39.8µM*	-4.0%	-4.6%	-5.4%
COc1ccc(CNS(=O)(=O)c2cc3c(cc2Cl)NC(=O)CO3)cc1	2.8%	-4.1%	-1.3%	0.5%
SMILES	Sm TGR block	RE007 growth inh	Tb PYK inh	LmPK inhibitor
CCCCC/C=C/C/C=C/CCCCCCCC(=O)NC(C)c1ccccc1 (stereo not given)	.	.	-2.1%	.
Clc1ccc(OCc2nn3c(-c4ccco4)nnc3s2)cc1	31.6µM*	-7.3%	-18.6%	6.2%
COc1ccc(-c2nn(C)c3sc(C(=O)N4CCN(c5cccc(C)c5C)CC4)cc23)cc1OC	25.1µM*	.	-5.3%	.
CC(=O)c1cc(NC(=O)c2cccc(C(F)(F)F)c2)c(=O)oc1C	35.5µM*	6.4%	-20.9%	-8.8%
O=C(O)CCn1cc(C=C2C(=O)NC(=S)NC2=O)c(-c2cccc(Cl)c2)n1	31.6µM*	10.5%	11.2µM*	7.1%
CC(=O)c1ccccc1Oc1nc(CN2CCOCC2)nc2scc(-c3cccs3)c12	44.7µM*	16.0%	5.9%	5.0%
